Source: the supplement of paper PMC8728848
About 410 targets per protein were measured; listed, in parts, are those with the strongest signals and a random draw of the rest.

How the values were obtained:
Experiment in all cases: glycan array binding signal (z-score within array); higher = stronger binding
Settings in all cases: glycan notation: IUPAC condensed, linker removed
[1] = target: Fuc(a1-2)Gal(b1-3)GalNAc(a1-3)[Fuc(a1-2)]Gal(b1-4)Glc
Method in brief: (§1)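 The binding signal is a Z-score computed within each array and averaged over linkers. Arrays of the same protein sequence at different concentrations or buffers were also averaged together. Data originate from 3228 arrays in the Consortium for Functional Glycomics database, kept only where the protein sequence was available.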

[2] = target: Fuc(a1-2)Gal(b1-3)GlcNAc
Method in brief: as §1

[3] = target: Fuc(a1-2)Gal(b1-3)GlcNAc(b1-3)GalNAc
Method in brief: as §1

[4] = target: Fuc(a1-2)Gal(b1-4)GlcNAc(b1-3)Gal(b1-4)GlcNAc
Method in brief: as §1

[5] = target: Fuc(a1-2)Gal(b1-4)[Fuc(a1-3)]GlcNAc(b1-2)[Fuc(a1-2)Gal(b1-4)[Fuc(a1-3)]GlcNAc(b1-4)]Man(a1-3)[Fuc(a1-2)Gal(b1-4)[Fuc(a1-3)]GlcNAc(b1-2)Man(a1-6)]Man(b1-4)GlcNAc(b1-4)GlcNAc
Method in brief: as §1

[6] = target: Fuc(a1-2)[Gal(a1-3)]Gal(b1-4)GlcNAc(b1-2)Man(a1-3)[Fuc(a1-2)[Gal(a1-3)]Gal(b1-4)GlcNAc(b1-2)Man(a1-6)]Man(b1-4)GlcNAc(b1-4)GlcNAc
Method in brief: as §1

[7] = target: Fuc(a1-2)[GalNAc(a1-3)]Gal(b1-4)[Fuc(a1-3)]GlcNAc(b1-3)GalNAc
Method in brief: as §1

[8] = target: Fuc(a1-3)[Gal3S(b1-4)]GlcNAc
Method in brief: as §1

[9] = target: Gal(a1-3)Gal(b1-3)GlcNAc(b1-2)Man
Method in brief: as §1

[10] = target: Gal(a1-3)Gal(b1-4)GlcNAc
Method in brief: as §1

[11] = target: Gal(a1-3)Gal(b1-4)GlcNAc(b1-2)Man(a1-3)[Gal(a1-3)Gal(b1-4)GlcNAc(b1-2)Man(a1-6)]Man(b1-4)GlcNAc(b1-4)GlcNAc
Method in brief: as §1

[12] = target: Gal(b1-3)GlcNAc
Method in brief: as §1

[13] = target: Gal(b1-3)GlcNAc(b1-3)Gal(b1-3)GlcNAc
Method in brief: as §1

[14] = target: Gal(b1-3)GlcNAc(b1-3)Gal(b1-4)GlcNAc(b1-2)Man(a1-3)[Gal(b1-3)GlcNAc(b1-3)Gal(b1-4)GlcNAc(b1-2)Man(a1-6)]Man(b1-4)GlcNAc(b1-4)GlcNAc
Method in brief: as §1

[15] = target: Gal(b1-3)GlcNAc(b1-3)Gal(b1-4)GlcNAc(b1-2)[Gal(b1-3)GlcNAc(b1-3)Gal(b1-4)GlcNAc(b1-6)]Man(a1-6)[Gal(b1-3)GlcNAc(b1-3)Gal(b1-4)GlcNAc(b1-2)Man(a1-3)]Man(b1-4)GlcNAc(b1-4)[Fuc(a1-6)]GlcNAc
Method in brief: as §1

[16] = target: Gal(b1-3)GlcNAc(b1-3)Gal(b1-4)GlcNAc(b1-3)Gal(b1-4)GlcNAc(b1-2)[Gal(b1-3)GlcNAc(b1-3)Gal(b1-4)GlcNAc(b1-3)Gal(b1-4)GlcNAc(b1-6)]Man(a1-6)[Gal(b1-3)GlcNAc(b1-3)Gal(b1-4)GlcNAc(b1-3)Gal(b1-4)GlcNAc(b1-2)Man(a1-3)]Man(b1-4)GlcNAc(b1-4)[Fuc(a1-6)]GlcNAc
Method in brief: as §1

[17] = target: Gal(b1-3)[Fuc(a1-4)]GlcNAc(b1-2)Man(a1-3)[Gal(b1-3)[Fuc(a1-4)]GlcNAc(b1-2)Man(a1-6)]Man(b1-4)GlcNAc(b1-4)[Fuc(a1-6)]GlcNAc
Method in brief: as §1

[18] = target: Gal(b1-4)Glc
Method in brief: as §1

[19] = target: Gal(b1-4)GlcNAc(b1-2)Man(a1-3)[Gal(b1-4)GlcNAc(b1-2)Man(a1-6)]Man(b1-4)GlcNAc(b1-4)GlcNAc
Method in brief: as §1

[20] = target: Gal(b1-4)GlcNAc(b1-3)Gal(b1-3)GalNAc
Method in brief: as §1

[21] = target: Gal(b1-4)GlcNAc(b1-3)Gal(b1-4)GlcNAc(b1-2)[Gal(b1-4)GlcNAc(b1-3)Gal(b1-4)GlcNAc(b1-6)]Man(a1-6)[Gal(b1-4)GlcNAc(b1-3)Gal(b1-4)GlcNAc(b1-2)Man(a1-3)]Man(b1-4)GlcNAc(b1-4)[Fuc(a1-6)]GlcNAc
Method in brief: as §1

[22] = target: Gal3S(b1-3)GalNAc
Method in brief: as §1

[23] = target: GalNAc(a1-3)GalNAc(b1-3)Gal(a1-4)Gal(b1-4)GlcNAc
Method in brief: as §1

[24] = target: Glc(b1-6)Glc
Method in brief: as §1

[25] = target: GlcNAc(b1-2)[GlcNAc(b1-4)]Man(a1-3)[GlcNAc(b1-4)][GlcNAc(b1-2)Man(a1-6)]Man(b1-4)GlcNAc(b1-4)GlcNAc
Method in brief: as §1

[26] = target: GlcNAc(b1-2)[GlcNAc(b1-4)]Man(a1-3)[GlcNAc(b1-4)][GlcNAc(b1-2)[GlcNAc(b1-6)]Man(a1-6)]Man(b1-4)GlcNAc(b1-4)[Fuc(a1-6)]GlcNAc
Method in brief: as §1

[27] = target: GlcNAc(b1-3)Gal(b1-4)GlcNAc(b1-2)[GlcNAc(b1-3)Gal(b1-4)GlcNAc(b1-6)]Man(a1-6)[GlcNAc(b1-3)Gal(b1-4)GlcNAc(b1-2)Man(a1-3)]Man(b1-4)GlcNAc(b1-4)GlcNAc
Method in brief: as §1

[28] = target: GlcNAc(b1-3)Gal(b1-4)GlcNAc(b1-3)GalNAc
Method in brief: as §1

[29] = target: GlcNAc(b1-4)Gal(b1-4)GlcNAc
Method in brief: as §1

[30] = target: GlcNAc(b1-4)GlcNAc(b1-4)GlcNAc(b1-4)GlcNAc(b1-4)GlcNAc
Method in brief: as §1

[31] = target: GlcNAc(b1-4)GlcNAc(b1-4)GlcNAc(b1-4)GlcNAc(b1-4)GlcNAc(b1-4)GlcNAc
Method in brief: as §1

[32] = target: GlcNAc(b1-4)[GlcNAc(b1-6)]GalNAc
Method in brief: as §1

[33] = target: Man(a1-3)[Man(a1-6)]Man(b1-4)GlcNAc(b1-4)GlcNAc
Method in brief: as §1

[34] = target: Neu5Ac(a2-3)Gal(b1-3)GalNAc
Method in brief: as §1

[35] = target: Neu5Ac(a2-3)Gal(b1-4)[Fuc(a1-3)]GlcNAc
Method in brief: as §1

[36] = target: Neu5Ac(a2-3)Gal(b1-4)[Fuc(a1-3)]GlcNAc(b1-3)GalNAc
Method in brief: as §1

[37] = target: Neu5Ac(a2-3)Gal6S(b1-4)[Fuc(a1-3)]GlcNAc
Method in brief: as §1

[38] = target: Neu5Ac(a2-3)GalNAc(b1-4)GlcNAc
Method in brief: as §1

[39] = target: Neu5Ac(a2-6)Gal(b1-4)Glc
Method in brief: as §1

[40] = target: Neu5Ac(a2-6)GalNAc(b1-4)GlcNAc
Method in brief: as §1

Binder	glycan array binding signal (z-score) [1]	glycan array binding signal (z-score) [2]	glycan array binding signal (z-score) [3]	glycan array binding signal (z-score) [4]	glycan array binding signal (z-score) [5]	glycan array binding signal (z-score) [6]	glycan array binding signal (z-score) [7]	glycan array binding signal (z-score) [8]	glycan array binding signal (z-score) [9]	glycan array binding signal (z-score) [10]	glycan array binding signal (z-score) [11]	glycan array binding signal (z-score) [12]	glycan array binding signal (z-score) [13]	glycan array binding signal (z-score) [14]	glycan array binding signal (z-score) [15]	glycan array binding signal (z-score) [16]	glycan array binding signal (z-score) [17]	glycan array binding signal (z-score) [18]	glycan array binding signal (z-score) [19]	glycan array binding signal (z-score) [20]	glycan array binding signal (z-score) [21]	glycan array binding signal (z-score) [22]	glycan array binding signal (z-score) [23]	glycan array binding signal (z-score) [24]	glycan array binding signal (z-score) [25]	glycan array binding signal (z-score) [26]	glycan array binding signal (z-score) [27]	glycan array binding signal (z-score) [28]	glycan array binding signal (z-score) [29]	glycan array binding signal (z-score) [30]	glycan array binding signal (z-score) [31]	glycan array binding signal (z-score) [32]	glycan array binding signal (z-score) [33]	glycan array binding signal (z-score) [34]	glycan array binding signal (z-score) [35]	glycan array binding signal (z-score) [36]	glycan array binding signal (z-score) [37]	glycan array binding signal (z-score) [38]	glycan array binding signal (z-score) [39]	glycan array binding signal (z-score) [40]
Vd2LysM (Verticillium dahliae) (protein) YRRTCSHTGKGEGWYIIRRGDNFNAVAADFCTSTNVLTEWNHISTITDNMVNTKIKVPCRWNAGKQRDCLKDQKSSNGWYHIVSGDELKDIAYDFCTTSGSLAGMNGISNPDYIKANTDIVVPCSWN	2.91	0.299	-0.965	0.247	0.533	-0.126	-0.592	0.699	0.43	-0.365	-1.06	-0.257	0.452	0.151	6.69	2.23	-0.543	0.73	-0.349	0.984	2.2	-0.656	-0.212	-1.15	2.82	3.56	0.741	-1.11	-1.44	8.56	–	–	–	–	–	–	–	–	–	–
Ecp6 (Cladosporium fulvum), B3VBK9 (protein) MQSMILFAAALMGAAVNGFVLPRTDDPDCETKATDCGSTSNIKYTVVKGDTLTSIAKKFKSGICNIVSVNKLANPNLIELGATLIIPENCSNPDNKSCVSTPAEPTETCVPGLPGSYTIVSGDTLTNISQDFNITLDSLIAANTQIENPDAIDVGQIITVPVCPSSQCEAVGTYNIVAGDLFVDLAATYHTTIGQIKALNNNVNPSKLKVGQQIILPQDCKNVTTAVA	–	–	–	–	–	–	–	–	–	–	–	–	–	–	–	–	–	–	–	–	–	–	–	–	–	–	–	–	–	13	10.7	-0.103	-0.085	-0.099	-0.099	-0.004	-0.073	-0.052	-0.096	-0.063
